Reference: PubChem BioAssay (Tox21)
Records with an inconclusive call do not appear. A number with no mark means an inactive call. The source made the active and inactive calls. The call rests on the fitted dose curve; in most records, active means well fitted activation curve with a large enough effect in the repeat runs; inconclusive means weak or mixed curves; inactive means flat fitted curve, though single readings scatter.

Assay: A CellTox Green Cytotoxicity Assay to monitor cytotoxicity in HepG2 cells - 32 hour (AID 1224883); further: nearly all actives have a fitted effect of over 50% in size
Conditions: CellTox Green fluorescence; series mostly up to 76.8 µM; cytotoxicity increase: at the top concentration
Excerpt: National Center for Advancing Translational Sciences [NCATS]
NIH Chemical Genomics Center [NCGC]
U.S. Environmental Protection Agency [EPA]
National Institutes of Environmental Health Sciences [NIEHS]
National Toxicology Program [NTP]
Cell-based models are critical for drug discovery. Determining the natural cytotoxic effects resulting from test compounds is an essential research activity. A CellTox Green Cytotoxicity Assay to monitor cytotoxicity in real time of continues cell culture during 40 hours of the compound treatment was used to screen Tox21 10K library compounds in HepG2 cells. CellTox Green Cytotoxicity Assay is a nonlytic, homogeneous, biofluorescent method to measure cytotoxicity in cell culture after experimental manipulation. The assay system uses a proprietary asymmetric cyanine dye that is excluded from viable cells but preferentially stains the dead cell's DNA. […] Viable cells produce no appreciable increases in fluorescence. Therefore, the fluorescence signal produced by the binding interaction with dead cell DNA is proportional to cytotoxicity.
The mixture of HepG2 cell suspension and reagents were dispensed at 600cells/6 ul/well in 1536-well tissue culture treated black solid bottom plates using a Multidrop dispenser. After the assay plates were incubated at a 37 C/5% CO2 incubator for 5 hours, 23 nL of compounds dissolved in DMSO, positive and negative controls was transferred to the assay plate by a pintool work station. The plates were incubated at 37 C for 40 hours. The fluorescence intensity were measured at 0h, 8h, 16h, 24h, 32h and 40h time points using ViewLux plate reader during compound treatment.
On the % scale 0 is the no-effect control and ±100 the full control effect; potency means the concentration at half of the fitted maximal effect.

Row | SMILES | cytotoxicity increase | Potency
1 | C[N+]1(C)CCCC(OC(=O)C(O)(c2ccccc2)c2ccccc2)C1 (stereo not given) | -2.26% [at 35.3 µM] | –
2 | C[N+]1(CC2COC(c3ccccc3)(c3ccccc3)O2)CCCCC1 (stereo not given) | -0.506% [at 15.8 µM] | –
3 | CN(C)C(=O)Oc1cccc([N+](C)(C)C)c1 | -17.8% [at 35.3 µM] | –
4 | CC(C)(C#N)Nc1nc(Cl)nc(NC2CC2)n1 | 14.5% | –
5 | CC(N)C12CC3CC(CC(C3)C1)C2 (stereo not given) | 18.1% [at 35.3 µM] | –
6 | CCCCCCC1CCC(=O)O1 (stereo not given) | 6.49% | –
7 | COC(=O)C1=C(C)NC(C)=C(C(=O)OC(C)C)C1c1cccc2nonc12 (stereo not given) | -7.24% [at 35.3 µM] | –
8 | O=[N+]([O-])c1cncn1CCN1CCOCC1 | 18.5% [at 35.3 µM] | –
9 | CC(C)(CCC(=O)O)C(=O)O | 9.1% | –
10 | CCCCS(=O)(=O)N[C@@H](Cc1ccc(OCCCCC2CCNCC2)cc1)C(=O)O | -1.91% [at 35.3 µM] | –
11 | CN1CCN(c2cc3c(nn2)Oc2ccccc2N3C)CC1 | -2% [at 15.8 µM] | –
12 | CN(C)C(=O)Oc1ccc[n+](C)c1 | -8.96% [at 35.3 µM] | –
13 | C=C(C)C(=O)OCC1CCCO1 (stereo not given) | -3.4% | –
14 | CC(=O)N1C[C@H](O)C[C@H]1C(=O)O | -21.8% [at 35.3 µM] | –
15 | CC(=O)Oc1cccc(C)c1 | 1.63% [at 35.3 µM] | –
16 | CC(=O)O[C@@]12CO[C@@H]1C[C@H](O)[C@@]1(C)C(=O)[C@H](O)C3=C(C)[C@@H](OC(=O)[C@H](O)[C@@H](NC(=O)OC(C)(C)C)c4ccccc4)C[C@@](O)([C@@H](OC(=O)c4ccccc4)[C@H]21)C3(C)C | – | 6.7 nM (active)
17 | CN(C)CCCN(C)CCCN(C)C | -18.1% | –
18 | CC[N+](CC)(CC(=O)Nc1c(C)cccc1C)Cc1ccccc1 (tested in a mixture with another compound) | 0.54% [at 35.3 µM] | –
19 | CC(C)C[C@@H](N)C(=O)O | -8.17% [at 15.8 µM] | –
20 | CCCc1nn(C)c2c(=O)[nH]c(-c3cc(S(=O)(=O)N4CCN(C)CC4)ccc3OCC)nc12 | -2.46% [at 35.3 µM] | –

Row | SMILES | cytotoxicity increase | Potency
21 | C=C[Si](OC(C)=O)(OC(C)=O)OC(C)=O | 1.64% | –
22 | C=C(C)C(=O)OCC(O)CO (stereo not given) | -9.14% [at 35.3 µM] | –
23 | CCOC(=O)CCC(=O)OCC | -9.38% | –
24 | OCCc1ccccn1 | -16.1% | –
25 | c1ccc(Cc2ccccc2)cc1 | 23.7% | –
26 | CC(COc1ccccc1)NN (stereo not given) | -9.93% [at 35.3 µM] | –
27 | CCOc1c(N2CCOCC2)cnn(C)c1=O | -8.37% [at 35.3 µM] | –
28 | O=CN(CCO)CCO | 5.53% | –
29 | C[C@@H]1CCC[C@H](C)N1 | 0.291% [at 35.3 µM] | –
30 | O=C1c2ccccc2C(=O)c2cc(O)ccc21 | -0.848% | –
31 | FB(F)F | -20% | –
32 | CC1=C(C/C=C(\C)CCC[C@H](C)CCC[C@H](C)CCCC(C)C)C(=O)c2ccccc2C1=O | 5.63% [at 35.3 µM] | –
33 | NC(=O)NC1N=C([O][Al])NC1=O (stereo not given) | -0.471% [at 35.3 µM] | –
34 | CCN1C=CN(C)C1C (stereo not given) | -5.17% | –
35 | O=S(=O)(O)c1cccc(S(=O)(=O)O)c1 | -7.38% | –
36 | O=C(O)CNC(=O)c1ccc(CO)o1 | -1.02% | –
37 | Cc1ccc(-c2ncc(Cl)cc2-c2ccc(S(C)(=O)=O)cc2)cn1 | 6% [at 35.3 µM] | –
38 | Clc1cc(Cl)cc(Cl)c1 | -5.22% | –
39 | CO[C@@]1(NC(=O)C(C(=O)O)c2ccc(O)cc2)C(=O)N2C(C(=O)O)=C(CSc3nnnn3C)CO[C@@H]21 (stereo not given in full) | -20.1% [at 35.3 µM] | –
40 | [O-][n+]1cccc(CO)c1 | 1.42% [at 35.3 µM] | –
